# POLH inh: blocks human DNA polymerase eta activity. Q9Y253. recombinant Pol eta, fluorescent DNA replication assay. Potency, µM (top dose mostly 114 µM), inactives show top-dose activity change, negative = inhibition, actives largely listed as inhibitors. actives 1.2% (n = 390,000); note: % is set by controls: 0 for no effect and ±100 for the full control effect
#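 Pol eta (10 nM) was preincubated with compounds for 15 min at room temperature, after which fluorescent replication substrate (50 nM final) was added to start the reaction. Fluorescence was read kinetically at 0 and 10 min.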
# Pol iota inh: blocks human DNA polymerase iota activity | Pol iota fluorescent replication assay, 10 min | Potency, µM (highest dose often 115 µM), for the others: at the highest dose activity, negative = inhibition, most hits filed as inhibitors | AID 588590 | actives 1% (n = 390,000) | Q9UNA4
# Target sequence (Q9UNA4 whole entry, looked up): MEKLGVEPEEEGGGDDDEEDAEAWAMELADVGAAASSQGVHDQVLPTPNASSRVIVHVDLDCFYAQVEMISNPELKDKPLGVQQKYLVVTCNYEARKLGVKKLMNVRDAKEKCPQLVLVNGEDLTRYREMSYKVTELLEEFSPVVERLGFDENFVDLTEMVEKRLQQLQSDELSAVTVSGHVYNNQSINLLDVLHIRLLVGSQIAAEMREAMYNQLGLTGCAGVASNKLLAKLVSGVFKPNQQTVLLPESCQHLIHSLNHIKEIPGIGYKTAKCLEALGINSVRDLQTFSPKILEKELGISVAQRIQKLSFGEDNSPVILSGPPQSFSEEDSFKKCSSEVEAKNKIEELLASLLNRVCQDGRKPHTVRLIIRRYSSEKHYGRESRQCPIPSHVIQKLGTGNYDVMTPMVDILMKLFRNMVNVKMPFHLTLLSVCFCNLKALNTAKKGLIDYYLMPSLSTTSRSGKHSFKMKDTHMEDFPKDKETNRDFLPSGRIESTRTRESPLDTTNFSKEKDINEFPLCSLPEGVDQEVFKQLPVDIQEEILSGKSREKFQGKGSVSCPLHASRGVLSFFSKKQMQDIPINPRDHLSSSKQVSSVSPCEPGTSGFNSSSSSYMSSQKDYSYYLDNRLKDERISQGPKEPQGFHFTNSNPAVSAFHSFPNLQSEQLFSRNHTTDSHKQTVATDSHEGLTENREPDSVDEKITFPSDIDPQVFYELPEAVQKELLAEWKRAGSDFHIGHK
#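 Pol iota at 10 nM preincubated 15 min with compounds at room temperature; reaction started with fluorescent substrate, 50 nM final. Fluorescence read kinetically at 0 and 10 min; buffer-only wells as negative control.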
# Pol beta inh: inhibitors of human DNA polymerase beta; P06746; Potency, µM (doses to about 114 µM), for inactives: at the highest dose activity change, negative = inhibition, hits mostly inhibitors; Pol beta primer extension/strand displacement, fluorescence kinetic; actives 1.3% (n = 340,000); note: % is set by controls: 0 for no effect and ±100 for the full control effect
#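 Kinetic readout of DNA synthesis with strand displacement by Pol beta. Compound and 10 nM enzyme sit 15 min at room temperature; 50 nM substrate starts the reaction, read immediately and at 10 min.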
# L3MBTL1 inh-1: inhibitors of human L3MBTL1; Q9Y468; AlphaScreen L3MBTL1–H3K9me1 peptide binding; Potency, µM (series often up to 57.1 µM), without a hit: at the highest dose activity, negative = inhibition, usual class: inhibitors; actives 0.66% (n = 230,000); note: % is set by controls: 0 for no effect and ±100 for the full control effect; nearly all actives have a fitted effect of over 60% in size
#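 First, the protein-peptide complex forms for 30 min at room temperature (L3MBTL1 50 nM, biotinylated H3K9me1 peptide 75 nM). Next, compounds are pin-transferred and incubated 30 min. Finally, AlphaScreen beads are added and read after 30 min.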
# POLK inh: inhibitors of human DNA polymerase kappa. purified Pol kappa, fluorescent DNA synthesis assay, 10 min. actives 0.53% (n = 400,000). Potency, µM (doses to about 107 µM), for the others: at the top dose activity, negative = inhibition, usual class: inhibitors. Q9UBT6. AID 588579; note: % is set by controls: 0 for no effect and ±100 for the full control effect
#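 Kinetic fluorescence readout at 0 and 10 min followed reaction start with substrate at 50 nM final. Beforehand, enzyme (10 nM Pol kappa) stood 15 min with compound at room temperature; buffer-only wells were negative controls.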
# APE1 inh: blocks human APE1 abasic DNA cleavage | recombinant APE1, TAMRA/BHQ-2 abasic DNA cleavage fluorescence | Potency, µM (titrated, usually from 65.8 µM), for inactives: top-dose activity change, negative = inhibition, hits mostly inhibitors | AID 2517 | actives 0.35% (n = 350,000);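 note: plate controls were vehicle for no effect and reference inhibitor for full effect; nearly all actives have a fitted effect of over 55% in size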
#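 0.75 nM APE1 + cpd, 15 min RT; start w/ 50 nM TAMRA/BHQ-2 THF-abasic dsDNA; kinetic fluor 525/598 nm ×3 reads @60 s; Δ(read3−read1); normalized to DMSO and NSC13755 control wells.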
# L3MBTL1 inh-2: validation of human L3MBTL1 methyl-lysine binding inhibitors. shares compounds with L3MBTL1 inh-1. actives 91% (n = 500). L3MBTL1 methyl-lysine binding inhibition, biochemical qHTS. Potency, µM, actives largely listed as inhibitors; note: nearly all actives have a fitted effect of over 70% in size
# L3MBTL1 ctr: interferes with AlphaScreen signal in L3MBTL1 counterscreen. shares compounds with L3MBTL1 inh-1. AlphaScreen counterscreen, signal inhibition. Potency, µM (series often up to 57.1 µM), for the others: top-dose activity change, negative = inhibition, actives largely listed as inhibitors. 500 tested, under 10 active; note: 0% is about no effect
# * hit, by the source's call; ? = inconclusive; nt = no result given; [ ] = dose if it differs, or a comment. Sampled rows, rich in hits. Any-hit rate of the full collection: about 2.5%. Calls come from the whole dose curve; as a rule, active = well fitted curve in the direction sought with a large enough effect; inconclusive = small, poorly fitted or top-dose-only effect, or another doubt; inactive = no such curve, though single readings can be large; an effect the other way counts as inactive or inconclusive. Potency is the fitted concentration of half-maximal effect.
SMILES,POLH inh,Pol iota inh,Pol beta inh,L3MBTL1 inh-1,POLK inh,APE1 inh,L3MBTL1 inh-2,L3MBTL1 ctr
COc1cc2nc(N3CCOCC3)nc(NC3CCN(Cc4ccccc4)CC3)c2cc1OC,nt,20%,nt,nt,2%,nt,nt,nt
Cc1ccc(NC(=O)Nc2cnccn2)cc1,0%,-20%,53%,nt,-4%,8%,nt,nt
COC(=O)/C(C#N)=C/c1ccc(OC(=O)c2ccccn2)cc1,-19%,16%,19%,16µM*,0%,5%,?,0%
CCOC(=O)/C=C/c1ccc2c(c1)S(=O)(=O)N(C1CCCC1)[C@H]2CC(=O)OCC,nt,0%,nt,nt,-7%,nt,nt,nt
COc1ccc(C(=O)N/N=C/c2sc(=O)n(Cc3cccc(C(=O)O)c3)c2Cl)cc1,?,18%,-7%,nt,-8%,0%,nt,nt
O=C(CSc1nnc(-c2ccco2)o1)c1ccc[nH]1,?,14µM*,14µM*,28µM*,?,4%,19*,1%
CCOc1cc(CNc2ccc3c(c2)CCC3)ccc1O,5%,?,9%,nt,-4%,7%,nt,nt
O=C(/C=C/c1ccco1)NC(=S)Nc1cccc([N+](=O)[O-])c1,50µM*,?,40µM*,35µM*,?,10%,24*,-1%
Oc1c(CN2CCN(c3ccccn3)CC2)cc(Cl)c2cccnc12,?,51%,-15%,4.5µM*,0%,8%,21*,-95%
COc1ccc(Cn2nnnc2C(c2ccccc2)N2CCN(c3ccccc3)CC2)cc1 (stereo not drawn),nt,0%,nt,nt,-3%,nt,nt,nt
CCc1nnc(NC(=O)c2ccc(COc3ccccc3C)o2)s1,-15%,63%,31%,nt,-1%,2%,nt,nt
CCN=C1S/C(=C\c2ccc(O)c(OCC)c2)C(=O)N1CC,-28%,0%,19%,-2%,-10%,-10%,nt,nt
Nc1nc(-c2ccccn2)nc(N)c1Cc1c(F)cccc1Cl,-2%,37%,16%,3.5µM*,-4%,-5%,11*,-22%
Cc1ccc(N=Nc2ccc(O)c3ncccc23)cc1,-17%,17%,2%,40µM*,-18%,1%,17*,?
Cc1cc(=O)c2cc3nc(-c4cccnc4)oc3c(Br)c2o1,nt,nt,40µM*,32µM*,nt,?,6*,-3%
CSCCC(NS(=O)(=O)c1ccc(C)c(C(=O)O)c1)C(=O)O (stereo not drawn),?,-22%,25µM*,8.9µM*,-15%,-2%,?,-5%
Cc1ccc(-c2cc(C(=O)O)c3cc(Br)ccc3n2)o1,20µM*,?,22µM*,32µM*,?,-3%,21*,-5%
Cc1sc2nc(SCC(=O)NCc3ccco3)n(C)c(=O)c2c1C,?,?,27%,0%,-5%,-4%,nt,nt
COc1ccc(S(=O)(=O)/N=C2/NC(=O)/C(=C/c3ccco3)S2)cc1,18µM*,?,32µM*,35µM*,-10%,?,19*,-1%
CCCCCCCCCCCCCCCCCCN(CCCCCCCCCCCCCCCCCC)c1ccc(/C=C/c2ccc(C=O)cc2)cc1,nt,21%,nt,nt,-20%,nt,nt,nt
Cc1ccc(/C=C2\SC(N3CCN(C(c4ccccc4)c4ccccc4)CC3)=NC2=O)o1,-1%,-12%,40µM*,14µM*,-8%,1%,15*,-2%
O=S1(=O)Nc2c(ccc3cccnc23)-c2ccccc21,3%,?,18%,11µM*,-9%,-7%,3*,9.5µM*

# From PubChem BioAssay
